# Counter-ions that a name gives are not always drawn. ± gives the standard deviation of the averaged measurements.
# What was measured:
# Assay in all cases: growth (OD600 after 10 h); higher = more growth (less inhibition)
# [1] = system: E. coli TESEC Alr+ wild-type control; conditions: compound 0.1 mM; raw OD600 reference: median of DMSO wells 0.241, cell-free background 0.041
# Method: (§1)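 TESEC Mtb Alr E. coli, or the Alr+ wild-type control, in 384-well plates with Prestwick library compounds at 0.1 mM and 1% DMSO, across arabinose induction levels of 1E3 to 1E7 nM. Growth is read as OD600 after 10 h at 37 °C in triplicate biological replicates.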
# [2] = system: E. coli TESEC Mtb Alr; conditions: compound 0.1 mM
# Method: as §1
# [3] = system: E. coli TESEC Mtb Asd; conditions: compound 0.1 mM
# Method: (§2)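 TESEC E. coli strains in which the native enzyme is deleted and replaced by arabinose-inducible Mtb Asd, DapB, CysH or TrpD, each grown in its selective medium. Strains were screened against the Prestwick library at 0.1 mM and 1% DMSO in 384-well format at low and high arabinose induction. Growth is read as OD600 after 10 h in triplicate.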
# [4] = system: E. coli TESEC Mtb DapB; conditions: compound 0.1 mM
# Method: as §2
# [5] = system: E. coli TESEC Alr+ wild-type control; conditions: compound 0.1 mM; raw OD600 reference: median of DMSO wells 0.49, cell-free background 0.052
# Method: (§3)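 TESEC Mtb Alr E. coli (ΔaraC ΔtolC ΔentC Δalr ΔdadX, arabinose-inducible Mtb Alr) or the Alr+ wild-type control strain, grown in defined M9-fructose medium without D-alanine in 96-well plates with Prestwick library compounds at 0.1 mM and 1% DMSO. Low Alr induction is 0.1 µM arabinose and high induction is 10 mM arabinose.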
# [6] = system: E. coli TESEC Mtb Alr; conditions: compound 0.1 mM; remark: listed apart in the source
# Method: as §3
# [7] = arabinose 1000 nM, raw OD600 reference: median of DMSO wells 0.294, cell-free background 0.041
# [8] = arabinose 10000 nM, raw OD600 reference: median of DMSO wells 0.264, cell-free background 0.041
# [9] = arabinose 100000 nM, raw OD600 reference: median of DMSO wells 0.201, cell-free background 0.041
# [10] = arabinose 1000000 nM, raw OD600 reference: median of DMSO wells 0.193, cell-free background 0.041
# [11] = arabinose 10000000 nM, raw OD600 reference: median of DMSO wells 0.146, cell-free background 0.041
# [12] = arabinose induction (level): High, raw OD600 reference: median of DMSO wells 0.331, cell-free background 0.041
# [13] = arabinose induction (level): Low, raw OD600 reference: median of DMSO wells 0.417, cell-free background 0.041
# [14] = arabinose induction (level): High, raw OD600 reference: median of DMSO wells […], cell-free background 0.041
# [15] = arabinose induction (level): Low, raw OD600 reference: median of DMSO wells 0.227, cell-free background 0.041
# [16] = arabinose 100 nM, raw OD600 reference: median of DMSO wells 0.413, cell-free background 0.052
# [17] = arabinose 10000000 nM, raw OD600 reference: median of DMSO wells […], cell-free background 0.052
Structure (SMILES),growth [1],"growth [2, 7]","growth [2, 8]","growth [2, 9]","growth [2, 10]","growth [2, 11]","growth [3, 12]","growth [3, 13]","growth [4, 14]","growth [4, 15]",growth [5],"growth [6, 16]","growth [6, 17]"
C[C@H](CCC(=O)O)[C@H]1CC[C@H]2[C@@H]3[C@@H](O)C[C@@H]4C[C@H](O)CC[C@]4(C)[C@H]3CC[C@]12C [Urosiol],0.2 ± 0.0037,0.279 ± 0.0063,0.188 ± 0.0089,0.188 ± 0.0055,0.1123 ± 0.00023,0.14 ± 0.0032,0.3936 ± 0.0024,0.363 ± 0.018,0.168 ± 0.012,0.206 ± 0.03,0.406 ± 0.011,0.399 ± 0.0058,0.182 ± 0.019
CN1CCN(c2c(F)cc3c(=O)c(C(=O)O)cn4c3c2SCC4)CC1 [Rufloxacin],0.04323 ± 0.00015,0.0429 ± 0.001,0.03973 ± 0.00031,0.04207 ± 0.00031,0.03957 ± 0.00025,0.0429 ± 0.0015,0.04973 ± 0.00045,0.0499 ± 0.0012,0.0507 ± 0.00094,0.0509 ± 0.0014,0.0549 ± 0.00072,0.0582 ± 0.0019,0.05197 ± 0.00051
C[C@]12CC[C@@H]3c4ccc(O)cc4CC[C@H]3[C@@H]1C[C@@H](O)[C@@H]2O [Estriol],0.152 ± 0.0072,0.218 ± 0.018,0.277 ± 0.015,0.148 ± 0.0042,0.135 ± 0.0069,0.143 ± 0.0047,0.221 ± 0.043,0.264 ± 0.034,0.183 ± 0.008,0.203 ± 0.033,0.474 ± 0.021,0.432 ± 0.0087,0.258 ± 0.013
COc1ccc2cc([C@@H](C)C(=O)O)ccc2c1 [(R) -Naproxen sodium salt],0.263 ± 0.0059,0.311 ± 0.018,0.275 ± 0.0043,0.198 ± 0.0079,0.183 ± 0.0045,0.141 ± 0.0034,0.484 ± 0.02,0.341 ± 0.077,0.196 ± 0.014,0.216 ± 0.052,0.448 ± 0.03,0.408 ± 0.0092,0.317 ± 0.0088
Nc1ncnc2c1ncn2[C@@H]1O[C@H](CO)[C@@H](O)[C@@H]1O [Vidarabine],0.206 ± 0.012,0.273 ± 0.022,0.243 ± 0.011,0.145 ± 0.0058,0.148 ± 0.0035,0.138 ± 0.004,0.36 ± 0.077,0.383 ± 0.0057,0.171 ± 0.03,0.21 ± 0.048,0.535 ± 0.069,0.429 ± 0.012,0.306 ± 0.0082
C[C@H]1C[C@H]2[C@@H]3CCC4=CC(=O)C=C[C@]4(C)[C@@]3(F)[C@@H](O)C[C@]2(C)[C@@]1(O)C(=O)CO [Betamethasone],0.184 ± 0.0078,0.231 ± 0.031,0.256 ± 0.002,0.154 ± 0.0079,0.134 ± 0.0038,0.131 ± 0.0027,0.273 ± 0.096,0.36 ± 0.054,0.198 ± 0.033,0.211 ± 0.064,0.552 ± 0.02,0.406 ± 0.0084,0.257 ± 0.0044
NC(=O)c1ncn([C@@H]2O[C@H](CO)[C@@H](O)[C@H]2O)n1 [Ribavirin],0.17 ± 0.02,0.0986 ± 0.0022,0.0798 ± 0.0011,0.117 ± 0.0028,0.0816 ± 0.0003,0.106 ± 0.0017,0.404 ± 0.036,0.426 ± 0.071,0.196 ± 0.021,0.203 ± 0.025,0.54 ± 0.043,0.415 ± 0.046,0.24 ± 0.021
COc1ccc(CC2c3cc(OC)c(OC)cc3CC[N+]2(C)CCC(=O)OCCCCCOC(=O)CC[N+]2(C)CCc3cc(OC)c(OC)cc3C2Cc2ccc(OC)c(OC)c2)cc1OC (stereo not drawn) [Atracurium besylate],0.177 ± 0.0075,0.271 ± 0.013,0.25 ± 0.011,0.174 ± 0.014,0.127 ± 0.0067,0.137 ± 0.006,0.283 ± 0.059,0.398 ± 0.037,0.171 ± 0.017,0.218 ± 0.05,0.431 ± 0.027,0.416 ± 0.014,0.336 ± 0.06
NNc1nncc2ccccc12 [Hydralazine hydrochloride],0.142 ± 0.0062,0.262 ± 0.022,0.256 ± 0.0092,0.174 ± 0.013,0.12 ± 0.0069,0.13 ± 0.0019,0.206 ± 0.017,0.25 ± 0.021,0.19 ± 0.0027,0.229 ± 0.033,0.448 ± 0.049,0.404 ± 0.0077,0.304 ± 0.018
CCCN(CCC)CCc1cccc2c1CC(=O)N2 [Ropinirole HCl],0.239 ± 0.0025,0.301 ± 0.0083,0.251 ± 0.0073,0.195 ± 0.025,0.18 ± 0.009,0.146 ± 0.0056,0.379 ± 0.066,0.441 ± 0.035,0.198 ± 0.013,0.211 ± 0.025,0.443 ± 0.028,0.408 ± 0.01,0.366 ± 0.0066
CCCCC1C(=O)N(c2ccccc2)N(c2ccccc2)C1=O [Phenylbutazone],0.17293 ± 0.00015,0.224 ± 0.0029,0.234 ± 0.023,0.124 ± 0.0055,0.0869 ± 0.0014,0.132 ± 0.0036,0.145 ± 0.0034,0.261 ± 0.083,0.141 ± 0.0096,0.152 ± 0.006,0.576 ± 0.075,0.399 ± 0.0095,0.283 ± 0.034
CO/N=C(\C(=O)N[C@@H]1C(=O)N2C(C(=O)O)=C(COC(N)=O)CS[C@H]12)c1ccco1 [Cefuroxime sodium salt],0.0579 ± 0.0016,0.0404 ± 0.0013,0.0396 ± 0.00059,0.0725 ± 0.0027,0.0701 ± 0.0021,0.115 ± 0.0014,0.213 ± 0.0073,0.232 ± 0.0044,0.229 ± 0.013,0.16 ± 0.009,0.0629 ± 0.0034,0.04693 ± 0.0004,0.169 ± 0.024
Cc1cn([C@H]2C=C[C@@H](CO)O2)c(=O)[nH]c1=O [Stavudine],0.163 ± 0.01,0.285 ± 0.023,0.158 ± 0.017,0.121 ± 0.0031,0.119 ± 0.0013,0.181 ± 0.0073,0.157 ± 0.013,0.158 ± 0.0091,0.192 ± 0.015,0.178 ± 0.0066,0.512 ± 0.037,0.417 ± 0.011,0.218 ± 0.012
Nc1nc(=O)[nH]cc1F [Flucytosine],0.245 ± 0.0069,0.309 ± 0.022,0.243 ± 0.0058,0.187 ± 0.011,0.175 ± 0.008,0.14 ± 0.0027,0.456 ± 0.025,0.492 ± 0.026,0.21 ± 0.018,0.222 ± 0.016,0.57 ± 0.021,0.411 ± 0.015,0.333 ± 0.02
CC(C)(C)c1ccc(C(O)CCCN2CCC(C(O)(c3ccccc3)c3ccccc3)CC2)cc1 (stereo not drawn) [Terfenadine],0.205 ± 0.0036,0.207 ± 0.14,0.296 ± 0.0092,0.181 ± 0.0044,0.136 ± 0.072,0.158 ± 0.0023,0.265 ± 0.054,0.421 ± 0.013,0.199 ± 0.013,0.239 ± 0.014,0.0576 ± 0.0093,0.0737 ± 0.031,0.0518 ± 0.00085
CC(=O)N(O)CCCCCNC(=O)CCC(=O)N(O)CCCCCNC(=O)CCC(=O)N(O)CCCCCN [Deferoxamine mesylate],0.0549 ± 0.00064,0.054 ± 0.0048,0.0561 ± 0.0031,0.0487 ± 0.0017,0.0567 ± 0.0044,0.0625 ± 0.00017,0.139 ± 0.015,0.141 ± 0.027,0.137 ± 0.021,0.13 ± 0.0032,0.1754 ± 0.0017,0.113 ± 0.046,0.0677 ± 0.0037
